“And” between values parts separate entries of the source, which are not always exact repeats. Equal entries are not always repeated. The campaign covered roughly 340,000 compounds. About 5,100 (1.5%) were called active. What follows is part of a selection rich in actives, with near analogues and random picks from the rest. A number with no mark means an inactive call.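 Rule for the calls: active = mean Tm shift, scaled 0 neutral to 100 positive control, at about 1.3% or above, every replicate too (limit read from the data); inconclusive = no clear call, values can overlap the other calls; inactive = the rest.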
These compounds were tested against Fibroblast growth factor 22 (Homo sapiens) (UniProt Q9HCT0) (assay: FGF22 ligand-induced thermal stabilization – biophysical, thermal shift, single point, FGF22 synaptogenesis inhibitor project, primary screen (AID 651658)). Details: recombinant FGF22 thermal shift, SYPRO orange fluorescence; at 9.99 µM; active compounds read high; percent of sucrose octasulfate shift, DMSO zero.
Chain of Fibroblast growth factor 22 (Homo sapiens) (Q9HCT0 whole entry, looked up): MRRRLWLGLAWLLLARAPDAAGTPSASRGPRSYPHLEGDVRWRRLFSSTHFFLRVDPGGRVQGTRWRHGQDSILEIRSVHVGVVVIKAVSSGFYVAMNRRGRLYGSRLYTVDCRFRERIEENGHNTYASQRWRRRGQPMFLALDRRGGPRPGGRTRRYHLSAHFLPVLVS
Work on `CN1CCN(/N=C/c2ccc(C#N)cc2)CC1` yielded an activity (Tm shift, normalised) of 0.346%.
Work on `CC(=O)N1c2ccc(S(=O)(=O)N3CCC(C(=O)NC4CCCCC4C)CC3)cc2CC1C` (stereo unspecified) yielded an activity (Tm shift, normalised) of 0.24%.
`CCC(=O)Nc1ccc2c(c1)C(=O)N(C)[C@@H]1CC[C@@H](CC(=O)NCc3ccccc3Cl)O[C@H]1CO2` showed an activity (Tm shift, normalised) of -0.111%.
`COc1ccc(C(=O)OCc2cc(=O)n3ccsc3n2)cc1F` was tested, and the activity (Tm shift, normalised) was 44% (active).
`CC(C)NC(=O)Nc1ccc2c(c1)C(=O)N(C)[C@H]1CC[C@H](CC(=O)NCc3ccc(F)cc3)O[C@H]1CO2` gave an activity (Tm shift, normalised) of 0.053%.
Work on `CC(C)NC(=O)Nc1ccc2c(c1)C(=O)N([C@H](C)CO)C[C@H](C)[C@H](CN(C)C(=O)CCC(F)(F)F)OCCCC[C@H](C)O2` yielded an activity (Tm shift, normalised) of -0.429%.
`COc1ccc2c3c(n(C)c2c1)[C@H](CO)N(Cc1ccccc1)CC31CN(C(=O)c2ccccc2F)C1` was tested, and the activity (Tm shift, normalised) was -0.032%.
Compound `COc1ccc(CNC(=O)CN2C(=O)c3ccccc3S2(=O)=O)cc1` has an activity (Tm shift, normalised) of 0.05%.
With `O=C(CNC(=O)c1ccco1)NNC(=O)c1ccc(Br)cc1` the activity (Tm shift, normalised) was -0.466%.
`Cc1cccc(C)c1NC(=S)N1CCCCCC1` was tested, and the activity (Tm shift, normalised) was -0.275%.
`COc1ccc(CN(C)C[C@H]2OCCCC[C@@H](C)Oc3ccc(NS(=O)(=O)c4ccccc4)cc3C(=O)N([C@@H](C)CO)C[C@@H]2C)cc1` was tested, and the activity (Tm shift, normalised) was 0.068%.
Compound `O=C(c1cccnc1)N1CC2(C1)[C@@H](c1ccccc1)[C@H](CO)N2C(=O)C1CCC1` has an activity (Tm shift, normalised) of -0.239%.
In the case of `C[C@@H]1CCCCO[C@H](CN(C)Cc2ccc3c(c2)OCO3)[C@H](C)CN([C@@H](C)CO)C(=O)c2cc(NS(=O)(=O)c3cccs3)ccc2O1`, the activity (Tm shift, normalised) was -0.357% and -0.044%.
`O=[N+]([O-])c1ccc(NCCCO)c(C(F)(F)F)c1` showed an activity (Tm shift, normalised) of 0.215%.
With `C[C@@H]1CN([C@@H](C)CO)C(=O)Cc2cc(NC(=O)Cc3cn(C)c4ccccc34)ccc2O[C@H]1CN(C)Cc1ccc(C(=O)O)cc1` the activity (Tm shift, normalised) was 0.077%.
`O=C(Cn1cnc2ccccc21)Nc1ccccc1-c1ccccc1` gave an activity (Tm shift, normalised) of 0.098%.
With `Cc1cc(C)cc(NC(=O)CSc2ccccc2)c1` the activity (Tm shift, normalised) was 43.4% (active).
Work on `CC(NCC(=O)Nc1cc(Cl)cc(Cl)c1)c1ccccc1` (stereo unspecified) yielded an activity (Tm shift, normalised) of -0.134%.
With `Cc1ccccc1NC(=O)NC1(C(=O)N2CCCC2)CCCCC1` the activity (Tm shift, normalised) was 43.5% (active).
In the case of `CCOc1ccc(/C=C(/C#N)c2nnc(N3CCOCC3)n2-c2ccccc2)cc1OC`, the activity (Tm shift, normalised) was -0.121%.
For `COCCN(C(=O)C(C)C)c1nnc(-c2ccc(C(C)(C)C)cc2)s1`, the activity (Tm shift, normalised) was 1.53% (active).
`Cc1ccc(NC(=O)CSc2nnc(CNC(=O)c3ccccc3F)o2)cc1` was tested, and the activity (Tm shift, normalised) was 44% (active).
With `COc1ccc(NC(=O)O[C@@H](c2ccc(OCCO)cc2)[C@@H](C)CCO)cc1` the activity (Tm shift, normalised) was -1.48%.
`COc1ccc2c3c([nH]c2c1)[C@H](CO)N(C(=O)C1CCOCC1)CC31CN(S(C)(=O)=O)C1` showed an activity (Tm shift, normalised) of -0.085%.
`CCOc1cc(NC(=O)Nc2ccccc2)c(OCC)cc1NC(=O)CC` gave an activity (Tm shift, normalised) of -0.075%.
In the case of `Cc1ccc(NC(=O)O/N=C/c2cccc([N+](=O)[O-])c2)cc1`, the activity (Tm shift, normalised) was 1.7% (active).
In the case of `CCn1c(C(C)C)n[nH]c1=S`, the activity (Tm shift, normalised) was 43.3% (active).
Work on `Clc1ccc(C[n+]2cc(-c3ccccc3)n3c2CCC3)cc1` yielded an activity (Tm shift, normalised) of -0.249%.
`C/C=C/c1ccc(OCC(O)CN2CCCCCCC2)c(OC)c1` (stereo unspecified) was tested, and the activity (Tm shift, normalised) was 0.015%.
Work on `C[C@H](CO)N1C[C@H](C)[C@@H](CN(C)CC2CCCCC2)Oc2ccc(NC(=O)Cn3cnnn3)cc2CC1=O` yielded an activity (Tm shift, normalised) of -0.448%.
`O=C(CSCc1ccc([N+](=O)[O-])cc1)Nc1cccc(C(=O)Nc2ccccc2C(=O)O)c1` was tested, and the activity (Tm shift, normalised) was -0.059%.
In the case of `Oc1ccc(-c2nncn2-c2ccccc2)cc1`, the activity (Tm shift, normalised) was 43.1% (active).
Compound `CO[C@H]1CN(C)C(=O)c2ccc(NC(=O)C3CCCC3)cc2OC[C@H](C)N(C(=O)CC2CC2)C[C@@H]1C` has an activity (Tm shift, normalised) of 0.031%.
`Cc1cccc(S(=O)(=O)N2C[C@@H](O)COC[C@H]3O[C@H](CC(=O)Nc4ccc(-c5ccccc5)cc4)CC[C@@H]32)c1` was tested, and the activity (Tm shift, normalised) was 1.98% (active).
`O=C(COC(=O)c1ccc(O)cc1O)NNC(=O)c1cccs1` showed an activity (Tm shift, normalised) of 0.153%.
Work on `COC(=O)c1ccc(NC(=S)Nc2cccc(C)n2)cc1` yielded an activity (Tm shift, normalised) of 42.2%.
With `CC(C)NC(=O)N[C@H]1CC[C@H](CC(=O)N2CCCCC2)O[C@@H]1CO` the activity (Tm shift, normalised) was 0.022%.
`O=C(COC(=O)c1ncc(Cl)c(Cl)c1Cl)NC1CCS(=O)(=O)C1` (stereo unspecified) was tested, and the activity (Tm shift, normalised) was 0.023%.
Compound `COc1ccccc1CNC(=O)C[C@H]1C[C@@H]2c3cc(NC(=O)c4ccc5c(c4)OCO5)ccc3O[C@@H]2[C@H](CO)O1` has an activity (Tm shift, normalised) of 0.258%.
`O=C(c1cnccn1)N1CC(=O)N2[C@H](C1)[C@H](c1ccc(/C=C/c3ccccc3)cc1)[C@@H]2CO` gave an activity (Tm shift, normalised) of -0.069%.
`O=C(NN1C(=O)C2C3C=CC(O3)C2C1=O)c1ccncc1` (stereo unspecified) was tested, and the activity (Tm shift, normalised) was 0.125%.
`Cc1ccc(C(=O)N/C(=C/c2cccs2)C(=O)N2CCCCC2)cc1` showed an activity (Tm shift, normalised) of 0.095%.
`Cc1ccc2[nH]c(=O)c(CC(=O)O)c(-c3ccccc3)c2c1` showed an activity (Tm shift, normalised) of -0.089%.
`C[C@H]1CN([C@@H](C)CO)C(=O)c2cc(NC(=O)Nc3ccccc3)ccc2O[C@H]1CN(C)C(=O)Nc1ccc(F)cc1` was tested, and the activity (Tm shift, normalised) was 0.055%.
Compound `C[C@@H]1CN([C@@H](C)CO)C(=O)c2cc(NC(=O)CCCCCC(=O)Nc3ccccc3N)ccc2O[C@@H](C)CCCCO[C@@H]1CN(C)CC1CCCCC1` has an activity (Tm shift, normalised) of -0.209%.
With `Cc1ccn2c(-c3csc(Nc4ccc(C(=O)O)cc4)n3)c(C)nc2c1` the activity (Tm shift, normalised) was -0.135%.
In the case of `COCC(=O)N1[C@@H](CO)[C@H](c2ccccc2)C12CN(C(=O)NC1CCCCC1)C2`, the activity (Tm shift, normalised) was 0.045%.
For `COCCNC(=O)C[C@H]1C=C[C@@H](NS(=O)(=O)c2ccc(C)cc2)[C@@H](CO)O1`, the activity (Tm shift, normalised) was -0.463%.
Compound `O=C(Nc1ccccc1)N1C[C@@H]2[C@H](c3ccccc31)[C@H](CO)N2C(=O)c1ccccn1` has an activity (Tm shift, normalised) of -1.73%.
`CN(CC(=O)Nc1cccc(F)c1)C(=O)CC1CCCC1` showed an activity (Tm shift, normalised) of 0.042%.
With `C[C@@H]1CN([C@H](C)CO)S(=O)(=O)c2ccc(-c3ccccc3)cc2O[C@@H]1CN(C)C(=O)CC1CC1` the activity (Tm shift, normalised) was -0.061%.
In the case of `CO[C@H](CN(C)C(=O)c1cnccn1)[C@@H](C)CN([C@@H](C)CO)S(=O)(=O)c1ccc(C)cc1`, the activity (Tm shift, normalised) was 0.044%.
In the case of `Cc1ccccc1S(=O)(=O)N1C[C@@H]2N[C@H](C1)C2c1ccc(-c2cccc(C(=O)N(C)C)c2)cc1` (stereo partly specified), the activity (Tm shift, normalised) was 0.138%.
With `C[C@@H]1CN([C@H](C)CO)C(=O)c2cc(N(C)C)ccc2O[C@@H]1CN(C)S(C)(=O)=O` the activity (Tm shift, normalised) was -0.284%.
With `Cc1ccc(S(=O)(=O)N(C)C[C@@H]2Oc3c(NC(=O)C4CC4)cccc3C(=O)N([C@H](C)CO)C[C@@H]2C)cc1` the activity (Tm shift, normalised) was 0.051%.
For `C[C@H](CO)N1C[C@H](C)[C@H](CN(C)C)Oc2ncc(-c3ccncc3)cc2C1=O`, the activity (Tm shift, normalised) was -0.058%.
For `CCC(C)(C)NC(=O)C(c1ccc(OC)cc1)N(C(=O)CCC(=O)Nc1cc(C)on1)c1ccc(OC)cc1OC` (stereo unspecified), the activity (Tm shift, normalised) was 0.006%.
`COc1cccc(CNC(=O)C[C@H]2CC[C@@H](NC(=O)C3CCC3)[C@@H](CO)O2)c1` was tested, and the activity (Tm shift, normalised) was -0.144%.
Work on `CCCNC(=O)Nc1ccc2c(c1)C(=O)N(C)C[C@H](OC)[C@@H](C)CN(C)[C@@H](C)CO2` yielded an activity (Tm shift, normalised) of -0.468%.
Work on `COc1cccc(NC(=O)C[C@H]2CC[C@@H]3[C@@H](COc4ccc(NC(=O)C5CCOCC5)cc4C(=O)N3C)O2)c1` yielded an activity (Tm shift, normalised) of 0.326%.
`CCc1ccccc1NC(=O)CN(C)C(=O)c1cc(C2CC2)nn1-c1ccccc1` was tested, and the activity (Tm shift, normalised) was 0.146%.
In the case of `COc1cccc(-c2ccc3c(c2)[C@@H]2[C@@H](CCN2S(=O)(=O)C2=NC(C)C=N2)[C@@H](CO)N3C)c1` (stereo partly specified), the activity (Tm shift, normalised) was -0.294%.
Work on `O=C(C1CCCC1)N1[C@H](CO)[C@@H]2c3ccccc3N(S(=O)(=O)c3ccccc3)C[C@@H]21` yielded an activity (Tm shift, normalised) of 0.581%.
In the case of `COc1cccc(NC(=O)N2[C@@H]3CNC[C@H]2C3c2ccc(-c3ccncc3)cc2)c1` (stereo partly specified), the activity (Tm shift, normalised) was 0.042% and -0.443%.
In the case of `O=C(N/C(=C\c1ccc(F)cc1)C(=O)N1CCCCCC1)c1ccccc1`, the activity (Tm shift, normalised) was -0.445%.
Compound `CCCC(=O)Nc1ccc2c(c1)C(=O)N(C)C[C@H](OC)[C@@H](C)CN[C@H](C)CO2` has an activity (Tm shift, normalised) of -0.019%.
`COc1ccc(/C=N/NC(=O)c2ccccc2)cc1OS(=O)(=O)c1ccccc1` was tested, and the activity (Tm shift, normalised) was 43% (active).
Work on `C/C(=N/OC(=O)c1ccc(Br)cc1)c1ccc(C)cc1` yielded an activity (Tm shift, normalised) of 0.152%.
In the case of `Cc1ccc(NC(=O)C(=O)NCc2ccc(/C=N/NC(=O)c3c(C)nc4cc(C)ccn34)o2)cc1`, the activity (Tm shift, normalised) was 2.68% (active).
Work on `CO[C@@H]1CN(C)C(=O)c2cc(NC(C)=O)ccc2OC[C@H](C)N(C(=O)CC2CC2)C[C@@H]1C` yielded an activity (Tm shift, normalised) of 0.119%.
`Cc1ccccc1-c1ccc2c(c1)O[C@H](CN(C)Cc1ccc(C(=O)O)cc1)[C@@H](C)CN([C@H](C)CO)S2(=O)=O` was tested, and the activity (Tm shift, normalised) was -0.18%.
With `Cc1ccc(S(=O)(=O)N(C)C[C@@H]2Oc3ccc(NC(=O)C4CCCCC4)cc3CC(=O)N([C@@H](C)CO)C[C@H]2C)cc1` the activity (Tm shift, normalised) was -0.112%.
In the case of `COc1ccc(CNC(=O)C2CCN(S(C)(=O)=O)CC2)cc1`, the activity (Tm shift, normalised) was 43.4% (active).
In the case of `CCOC(=O)C1=C(CC)OC(N)=C(C#N)C1c1ccc(F)cc1F` (stereo unspecified), the activity (Tm shift, normalised) was 43.8% (active).
`O=C(C1CCCCC1)N1CC2(C1)[C@H](c1ccccc1)[C@@H](CO)N2Cc1cncnc1` was tested, and the activity (Tm shift, normalised) was -0.162%.
With `C[C@H]1CN([C@@H](C)CO)C(=O)Cc2cc(NC(=O)Cc3cn(C)c4ccccc34)ccc2O[C@@H]1CN(C)Cc1ccccc1` the activity (Tm shift, normalised) was 1.38% (active).
